Holding throughout (assay): DAPPL (digital affinity profiling via proximity ligation, sequencing); 10 mM Tris-HCl pH 7.5, 50 mM NaCl, 1 mM DTT, 4% glycerol, room temperature, 30 min; GST-TFs on glutathione beads, 16-mer random dsDNA library, 0.1% formaldehyde crosslink after washing; high values mean tight binding
Settings in all cases: protein: recombinant; tags: N-terminal GST; dsDNA, one strand shown

Test [1] deals with T1, ELK1 (Homo sapiens, UniProt P19419 1-428).
T1 sequence: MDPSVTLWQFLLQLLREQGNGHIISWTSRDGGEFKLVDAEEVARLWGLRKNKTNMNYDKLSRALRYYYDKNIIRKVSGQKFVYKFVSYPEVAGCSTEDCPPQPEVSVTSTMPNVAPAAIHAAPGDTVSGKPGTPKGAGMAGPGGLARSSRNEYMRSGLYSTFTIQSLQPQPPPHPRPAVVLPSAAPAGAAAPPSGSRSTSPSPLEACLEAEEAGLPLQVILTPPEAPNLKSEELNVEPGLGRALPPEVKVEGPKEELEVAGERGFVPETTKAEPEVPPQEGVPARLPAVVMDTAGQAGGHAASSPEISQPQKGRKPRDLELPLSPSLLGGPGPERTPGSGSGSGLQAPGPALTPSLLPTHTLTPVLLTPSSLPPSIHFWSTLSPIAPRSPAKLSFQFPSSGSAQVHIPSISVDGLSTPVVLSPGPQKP
In short, it runs like this: (§1)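 Human transcription factors were made in yeast as GST fusions, captured on glutathione beads and barcoded with DNA. With a tag-only sample included, the pool was incubated with 200 nmole of a random double-stranded 16-mer DNA library in Tris/NaCl/DTT/glycerol buffer at room temperature for 30 min, then crosslinked with 0.1% formaldehyde after washing, ligated by proximity, amplified and sequenced. For binding signal, each hexamer's read frequency for a factor is divided by its frequency for the tag-only sample.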

In test [2] the target is T2, GABPA (Homo sapiens, UniProt Q06546 1-454).
T2 sequence: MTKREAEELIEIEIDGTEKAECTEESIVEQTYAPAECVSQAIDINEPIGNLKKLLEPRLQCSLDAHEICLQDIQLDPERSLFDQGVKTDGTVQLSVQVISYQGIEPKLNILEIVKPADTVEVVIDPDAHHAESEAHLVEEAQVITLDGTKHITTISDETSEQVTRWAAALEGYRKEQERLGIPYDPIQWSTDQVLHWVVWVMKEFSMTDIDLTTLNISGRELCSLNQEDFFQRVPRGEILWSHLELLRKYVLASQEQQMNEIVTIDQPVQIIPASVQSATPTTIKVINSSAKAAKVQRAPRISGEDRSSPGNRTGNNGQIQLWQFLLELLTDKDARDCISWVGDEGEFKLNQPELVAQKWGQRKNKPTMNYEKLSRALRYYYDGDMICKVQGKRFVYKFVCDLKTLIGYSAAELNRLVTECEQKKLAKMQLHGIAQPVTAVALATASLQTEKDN
In short, it runs like this:
as §1

For test [3], the target named is T3, ERG (Homo sapiens, UniProt P11308 1-479).
T3 sequence: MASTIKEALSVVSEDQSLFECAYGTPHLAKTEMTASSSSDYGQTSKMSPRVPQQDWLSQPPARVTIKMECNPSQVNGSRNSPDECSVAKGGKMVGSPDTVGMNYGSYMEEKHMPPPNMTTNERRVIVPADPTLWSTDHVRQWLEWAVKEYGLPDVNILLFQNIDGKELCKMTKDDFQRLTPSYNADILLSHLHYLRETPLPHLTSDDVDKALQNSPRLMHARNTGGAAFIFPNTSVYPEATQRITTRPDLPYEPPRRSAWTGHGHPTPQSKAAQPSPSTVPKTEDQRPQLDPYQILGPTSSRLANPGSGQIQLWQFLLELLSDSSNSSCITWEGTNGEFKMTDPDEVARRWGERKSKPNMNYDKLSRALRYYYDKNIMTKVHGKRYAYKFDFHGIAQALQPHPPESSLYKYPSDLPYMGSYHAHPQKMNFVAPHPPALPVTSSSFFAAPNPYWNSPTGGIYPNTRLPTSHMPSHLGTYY
The method in brief: as §1

Test [4] deals with ELF1 (Homo sapiens, UniProt P32519 1-619). The method in brief: as §1
For test [5], the target named is T4, EHF (Homo sapiens, UniProt Q9NZC4 1-300).
T4 sequence: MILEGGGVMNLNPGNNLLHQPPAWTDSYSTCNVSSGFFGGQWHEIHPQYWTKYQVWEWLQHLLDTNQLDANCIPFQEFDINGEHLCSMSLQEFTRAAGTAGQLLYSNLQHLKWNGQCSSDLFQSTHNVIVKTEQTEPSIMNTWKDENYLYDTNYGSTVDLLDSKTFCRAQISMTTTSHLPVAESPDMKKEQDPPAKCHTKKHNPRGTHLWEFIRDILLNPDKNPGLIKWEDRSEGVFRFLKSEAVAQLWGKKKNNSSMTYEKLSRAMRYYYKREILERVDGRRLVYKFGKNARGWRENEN
In short, it runs like this:
as §1

The target of test [6] is SPIB (Homo sapiens, UniProt Q01892 1-262). The method in brief:
as §1

Test [7] has as its target T5, SPIC (Homo sapiens, UniProt Q8N5J4 1-248).
T5 sequence: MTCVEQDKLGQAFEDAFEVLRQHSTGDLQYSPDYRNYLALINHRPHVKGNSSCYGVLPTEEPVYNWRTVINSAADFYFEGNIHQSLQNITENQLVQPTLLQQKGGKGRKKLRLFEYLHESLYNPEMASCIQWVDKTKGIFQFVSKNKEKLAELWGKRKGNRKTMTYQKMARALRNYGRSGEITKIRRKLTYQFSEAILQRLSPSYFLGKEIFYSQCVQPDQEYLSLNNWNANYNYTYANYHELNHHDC
The method in brief:
as §1

Test [8] has as its target ELF4 (Homo sapiens, UniProt Q99607 1-663). The method in brief: as §1
Test [9] has as its target T6, ELK4 (Homo sapiens, UniProt P28324-2 1-405).
T6 sequence: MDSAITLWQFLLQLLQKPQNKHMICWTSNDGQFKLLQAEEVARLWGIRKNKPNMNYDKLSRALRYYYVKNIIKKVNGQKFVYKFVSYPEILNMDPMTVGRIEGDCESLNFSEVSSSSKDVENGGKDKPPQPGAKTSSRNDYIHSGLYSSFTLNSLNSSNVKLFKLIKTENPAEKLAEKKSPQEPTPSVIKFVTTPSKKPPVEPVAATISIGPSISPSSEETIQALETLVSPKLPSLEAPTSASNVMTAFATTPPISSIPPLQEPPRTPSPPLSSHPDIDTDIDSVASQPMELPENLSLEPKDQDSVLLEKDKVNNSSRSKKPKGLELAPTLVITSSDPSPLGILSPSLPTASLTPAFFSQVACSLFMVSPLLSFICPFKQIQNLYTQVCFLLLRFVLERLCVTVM
In short, it runs like this:
as §1

In test [10] the target is T7, ELF3 (Homo sapiens, UniProt P78545 1-371).
T7 sequence: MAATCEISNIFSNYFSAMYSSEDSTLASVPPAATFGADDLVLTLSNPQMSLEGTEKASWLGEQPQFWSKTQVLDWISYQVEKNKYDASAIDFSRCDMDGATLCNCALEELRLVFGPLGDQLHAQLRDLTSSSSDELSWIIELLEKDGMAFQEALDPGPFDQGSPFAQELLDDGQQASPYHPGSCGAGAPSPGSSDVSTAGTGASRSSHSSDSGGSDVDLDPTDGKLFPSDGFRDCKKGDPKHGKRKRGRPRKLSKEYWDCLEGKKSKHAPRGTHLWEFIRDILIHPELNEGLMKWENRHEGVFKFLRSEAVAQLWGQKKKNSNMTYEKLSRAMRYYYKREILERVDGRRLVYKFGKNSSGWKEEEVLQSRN
The method in brief:
as §1

In test [11] the target is ETV1 (Homo sapiens, UniProt P50549 1-477). The method in brief:
as §1

Test [12] deals with T8, ERF (Homo sapiens, UniProt P50548 1-548).
T8 sequence: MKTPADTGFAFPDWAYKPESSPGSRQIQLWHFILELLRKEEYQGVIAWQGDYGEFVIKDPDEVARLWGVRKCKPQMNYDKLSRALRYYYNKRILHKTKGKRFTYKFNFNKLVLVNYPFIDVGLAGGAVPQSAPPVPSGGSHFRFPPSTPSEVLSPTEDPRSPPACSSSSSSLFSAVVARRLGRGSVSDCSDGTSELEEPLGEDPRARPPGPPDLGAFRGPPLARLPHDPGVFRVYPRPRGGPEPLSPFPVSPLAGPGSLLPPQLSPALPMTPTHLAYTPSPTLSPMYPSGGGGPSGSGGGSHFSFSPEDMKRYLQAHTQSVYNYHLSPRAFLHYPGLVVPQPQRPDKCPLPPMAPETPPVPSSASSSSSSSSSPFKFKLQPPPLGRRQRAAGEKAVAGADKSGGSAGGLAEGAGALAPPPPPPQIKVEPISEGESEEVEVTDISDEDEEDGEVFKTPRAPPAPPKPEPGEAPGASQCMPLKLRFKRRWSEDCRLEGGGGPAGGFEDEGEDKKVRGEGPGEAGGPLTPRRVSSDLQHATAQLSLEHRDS
In short, it runs like this:
as §1

Test [13] deals with T9, ETV3L (Homo sapiens, UniProt Q6ZN32 1-361).
T9 sequence: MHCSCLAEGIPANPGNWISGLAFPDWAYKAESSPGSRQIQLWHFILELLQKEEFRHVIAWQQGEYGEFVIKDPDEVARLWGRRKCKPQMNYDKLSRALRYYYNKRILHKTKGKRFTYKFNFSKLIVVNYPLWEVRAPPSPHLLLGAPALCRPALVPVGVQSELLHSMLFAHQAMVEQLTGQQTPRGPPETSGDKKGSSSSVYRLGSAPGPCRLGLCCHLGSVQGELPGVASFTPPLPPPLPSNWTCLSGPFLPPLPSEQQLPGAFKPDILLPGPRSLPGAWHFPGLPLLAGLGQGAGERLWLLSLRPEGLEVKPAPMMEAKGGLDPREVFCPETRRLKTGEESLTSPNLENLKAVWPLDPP
In short, it runs like this:
as §1

Test [14] deals with T10, ETS2 (Homo sapiens, UniProt P15036 1-469).
T10 sequence: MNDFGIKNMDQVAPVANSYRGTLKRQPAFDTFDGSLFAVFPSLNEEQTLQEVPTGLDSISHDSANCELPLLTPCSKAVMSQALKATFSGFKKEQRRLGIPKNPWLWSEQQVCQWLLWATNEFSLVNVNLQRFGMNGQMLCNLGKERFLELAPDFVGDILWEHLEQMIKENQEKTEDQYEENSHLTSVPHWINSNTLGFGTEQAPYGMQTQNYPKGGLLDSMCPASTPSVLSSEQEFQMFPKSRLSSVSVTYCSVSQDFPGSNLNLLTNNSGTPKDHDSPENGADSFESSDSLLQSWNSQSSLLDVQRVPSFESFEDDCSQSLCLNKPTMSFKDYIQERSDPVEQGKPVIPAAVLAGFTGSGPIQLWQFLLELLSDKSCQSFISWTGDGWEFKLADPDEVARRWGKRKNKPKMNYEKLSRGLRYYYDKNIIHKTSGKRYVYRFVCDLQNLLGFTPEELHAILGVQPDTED
In short, it runs like this:
as §1

The target of test [15] is T11, SPDEF (Homo sapiens, UniProt O95238 1-335).
T11 sequence: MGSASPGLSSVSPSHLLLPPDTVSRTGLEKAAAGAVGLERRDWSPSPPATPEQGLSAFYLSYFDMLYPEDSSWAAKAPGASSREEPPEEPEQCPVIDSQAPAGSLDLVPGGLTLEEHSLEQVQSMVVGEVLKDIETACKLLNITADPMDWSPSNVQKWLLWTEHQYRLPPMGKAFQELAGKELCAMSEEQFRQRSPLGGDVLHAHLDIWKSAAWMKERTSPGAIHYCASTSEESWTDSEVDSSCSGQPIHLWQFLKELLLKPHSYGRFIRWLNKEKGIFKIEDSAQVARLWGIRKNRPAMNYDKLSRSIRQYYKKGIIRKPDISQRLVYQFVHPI
The method in brief: as §1

Test [16] has as its target T12, ETV7 (Homo sapiens, UniProt Q9Y603 1-341).
T12 sequence: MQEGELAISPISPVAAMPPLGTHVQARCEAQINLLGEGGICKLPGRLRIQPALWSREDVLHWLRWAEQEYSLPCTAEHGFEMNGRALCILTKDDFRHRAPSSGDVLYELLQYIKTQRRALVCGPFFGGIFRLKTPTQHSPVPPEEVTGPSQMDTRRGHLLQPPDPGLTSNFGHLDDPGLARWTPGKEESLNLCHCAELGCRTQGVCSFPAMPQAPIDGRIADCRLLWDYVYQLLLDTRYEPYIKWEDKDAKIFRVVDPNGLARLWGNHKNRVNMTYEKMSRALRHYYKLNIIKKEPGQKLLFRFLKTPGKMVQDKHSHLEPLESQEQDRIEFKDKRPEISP
The method in brief:
as §1

Test [17] addresses T13, ETV3 (Homo sapiens, UniProt P41162-2 1-143).
T13 sequence: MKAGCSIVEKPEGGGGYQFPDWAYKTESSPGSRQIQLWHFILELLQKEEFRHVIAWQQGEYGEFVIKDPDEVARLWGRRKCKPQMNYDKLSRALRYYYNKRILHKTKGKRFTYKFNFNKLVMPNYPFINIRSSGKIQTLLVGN
The method in brief: as §1

The target of test [18] is ETV6 (Homo sapiens, UniProt P41212 1-452). The method in brief: as §1
ETV6, sequence (P41212 whole entry): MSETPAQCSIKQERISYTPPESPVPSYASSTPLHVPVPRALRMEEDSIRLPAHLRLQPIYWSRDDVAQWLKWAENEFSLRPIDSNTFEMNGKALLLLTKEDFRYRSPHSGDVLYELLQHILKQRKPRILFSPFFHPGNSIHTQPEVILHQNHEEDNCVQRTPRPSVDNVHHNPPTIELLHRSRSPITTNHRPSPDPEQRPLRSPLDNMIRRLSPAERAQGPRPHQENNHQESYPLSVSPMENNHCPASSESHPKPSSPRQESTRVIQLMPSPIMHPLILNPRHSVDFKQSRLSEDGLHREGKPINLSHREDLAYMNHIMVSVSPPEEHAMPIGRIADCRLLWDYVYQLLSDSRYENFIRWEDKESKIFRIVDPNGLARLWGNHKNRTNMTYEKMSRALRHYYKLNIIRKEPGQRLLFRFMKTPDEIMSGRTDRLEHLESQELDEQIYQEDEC

ELF4, sequence (Q99607 whole entry): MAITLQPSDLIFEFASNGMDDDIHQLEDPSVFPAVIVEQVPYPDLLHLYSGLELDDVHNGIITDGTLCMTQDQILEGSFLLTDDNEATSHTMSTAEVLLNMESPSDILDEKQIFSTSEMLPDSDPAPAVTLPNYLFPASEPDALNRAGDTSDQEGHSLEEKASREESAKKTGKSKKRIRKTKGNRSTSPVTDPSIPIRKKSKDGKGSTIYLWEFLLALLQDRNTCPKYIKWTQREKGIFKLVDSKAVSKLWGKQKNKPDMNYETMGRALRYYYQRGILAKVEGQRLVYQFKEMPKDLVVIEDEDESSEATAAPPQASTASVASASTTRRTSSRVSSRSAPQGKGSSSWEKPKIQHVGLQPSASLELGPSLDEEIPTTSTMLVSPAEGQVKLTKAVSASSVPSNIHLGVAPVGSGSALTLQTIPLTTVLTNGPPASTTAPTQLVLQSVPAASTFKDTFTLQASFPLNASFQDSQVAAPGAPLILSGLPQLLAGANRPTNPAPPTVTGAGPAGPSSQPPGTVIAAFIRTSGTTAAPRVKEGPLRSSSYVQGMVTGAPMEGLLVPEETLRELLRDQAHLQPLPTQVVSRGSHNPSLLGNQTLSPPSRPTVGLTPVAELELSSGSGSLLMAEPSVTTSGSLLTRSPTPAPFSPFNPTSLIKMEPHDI
SPIB, sequence (Q01892 whole entry): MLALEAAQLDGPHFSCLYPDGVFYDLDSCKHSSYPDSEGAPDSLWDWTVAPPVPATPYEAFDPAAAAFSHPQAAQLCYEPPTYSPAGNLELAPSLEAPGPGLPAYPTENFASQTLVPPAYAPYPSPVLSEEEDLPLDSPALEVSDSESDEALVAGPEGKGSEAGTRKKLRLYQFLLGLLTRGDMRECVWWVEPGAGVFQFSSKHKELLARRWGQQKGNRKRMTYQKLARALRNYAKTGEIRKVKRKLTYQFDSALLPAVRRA
ETV1, sequence (P50549 whole entry): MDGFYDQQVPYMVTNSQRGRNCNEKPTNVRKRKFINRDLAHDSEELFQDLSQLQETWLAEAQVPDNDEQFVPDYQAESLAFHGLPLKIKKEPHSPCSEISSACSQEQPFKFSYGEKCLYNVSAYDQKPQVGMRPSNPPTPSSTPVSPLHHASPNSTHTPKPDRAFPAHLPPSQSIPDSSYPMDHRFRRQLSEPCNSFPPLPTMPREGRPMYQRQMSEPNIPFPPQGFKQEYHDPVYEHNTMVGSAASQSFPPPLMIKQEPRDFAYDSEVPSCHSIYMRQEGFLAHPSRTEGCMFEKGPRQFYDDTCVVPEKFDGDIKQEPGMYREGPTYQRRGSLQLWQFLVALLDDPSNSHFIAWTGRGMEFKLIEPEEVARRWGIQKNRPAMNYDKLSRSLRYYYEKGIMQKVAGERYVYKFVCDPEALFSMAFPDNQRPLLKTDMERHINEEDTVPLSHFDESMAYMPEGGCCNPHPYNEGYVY
ELF1, sequence (P32519 whole entry): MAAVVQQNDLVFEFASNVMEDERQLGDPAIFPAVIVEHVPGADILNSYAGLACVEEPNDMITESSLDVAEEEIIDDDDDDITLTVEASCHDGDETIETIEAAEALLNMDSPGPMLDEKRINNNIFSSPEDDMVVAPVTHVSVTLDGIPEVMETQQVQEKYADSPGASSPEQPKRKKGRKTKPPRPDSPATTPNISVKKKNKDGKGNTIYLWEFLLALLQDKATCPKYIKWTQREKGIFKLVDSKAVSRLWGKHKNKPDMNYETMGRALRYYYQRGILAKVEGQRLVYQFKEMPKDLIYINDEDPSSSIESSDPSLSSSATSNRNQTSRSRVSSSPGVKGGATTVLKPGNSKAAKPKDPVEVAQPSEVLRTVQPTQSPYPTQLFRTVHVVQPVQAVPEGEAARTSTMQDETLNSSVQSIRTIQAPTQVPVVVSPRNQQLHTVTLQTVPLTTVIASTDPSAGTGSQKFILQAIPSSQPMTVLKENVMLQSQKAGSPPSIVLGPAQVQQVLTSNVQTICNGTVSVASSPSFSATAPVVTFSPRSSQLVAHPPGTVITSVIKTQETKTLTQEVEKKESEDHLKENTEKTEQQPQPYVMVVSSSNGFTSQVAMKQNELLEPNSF

In the case of ACAGCC, the binding signal is 1.1 fold enrichment (6-mer frequency, TF over GST control) in test [1]; 1.07 fold enrichment (6-mer frequency, TF over GST control) in [2]; 1.02 fold enrichment (6-mer frequency, TF over GST control) in test [3]; 1.11 fold enrichment (6-mer frequency, TF over GST control) in test [4]; 1.11 fold enrichment (6-mer frequency, TF over GST control) in test [5]; 1.03 fold enrichment (6-mer frequency, TF over GST control) in [6]. In addition, the binding signal in test [7] is 1.08 fold enrichment (6-mer frequency, TF over GST control); in [8] it was 1.11 fold enrichment (6-mer frequency, TF over GST control); in test [9], 1.04 fold enrichment (6-mer frequency, TF over GST control); in test [10], 1.24 fold enrichment (6-mer frequency, TF over GST control); in [11], 1.06 fold enrichment (6-mer frequency, TF over GST control); in [12], 1.18 fold enrichment (6-mer frequency, TF over GST control). In addition, the binding signal in test [13] was 1.04 fold enrichment (6-mer frequency, TF over GST control); in test [14], 1.03 fold enrichment (6-mer frequency, TF over GST control); in test [15] it was 1.02 fold enrichment (6-mer frequency, TF over GST control); in [16], 1.15 fold enrichment (6-mer frequency, TF over GST control); in test [17], 1.04 fold enrichment (6-mer frequency, TF over GST control); in [18], 1.03 fold enrichment (6-mer frequency, TF over GST control).

These data come from article PMC7862700, “An all-to-all approach to the identification of sequence-specific readers for epigenetic DNA modifications on cytosine”.
